High-throughput results: PubChem, University of Kansas High Throughput Screening Laboratory
Pf apPOL inh: Pf-apPOL inhibitors, biochemical, fluorescence. Plasmodium falciparum apicoplast DNA polymerase (apPOL). Recombinant Pf-apPOL, molecular beacon fluorescence, 1.5 h. inhibition, % at 10 µM. 0.25% of 210,000 active
mHTT CaM bind: mutant huntingtin-calmodulin interaction inhibitors – biochemical, AlphaScreen, primary screen | inhibition, % at 15 µM | AlphaScreen His-mHTT/GST-CaM binding, luminescence | 3.6% of 190,000 active | P42858;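 further: 0% = both proteins with DMSO and 100% = one protein alone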
* hit, by the source's call; · = no result shown. Compounds with a hit are over-represented: about 3.6% of the library has one in this group of screens. No stated cut-off is given here; in the data, active means inhibition above about 50%; inactive means the rest.

SMILES	Pf apPOL inh	mHTT CaM bind
Cc1noc(C)c1S(=O)(=O)N1CCC(CC(=O)NCc2cccc(Cl)c2)CC1	-5.9	5.2
O=C(CN1CCN(C(=O)c2cc(-c3ccco3)[nH]n2)CC1)c1ccco1	73.0*	59.7*
COc1ccccc1N1C(=N)S/C(=C\c2ccc(Br)c([N+](=O)[O-])c2)C1=O	-8.1	57.0*
COc1ccc(Cl)cc1C(=O)NCCn1nc(-c2ccccc2)n(C)c1=O	-14.8	-15.8
Cn1cc(CCN2CCC(C(=O)N3CCCC3)CC2)c2cccnc21	-1.1	2.9
CN(C)c1ccc(-c2nc3ccc(N)cc3[nH]2)cc1	-74.5	56.0*
C=CCN1C(=O)/C(=C/c2ccc(O)cc2)SC1=Nc1ccccc1	-3.5	78.0*
CN(C)c1ccc(C(=O)N2CCCN(C3CCN(CC4CC4)C3=O)CC2)cc1 (configuration not stated)	-1.9	20.8
CCOc1cc(/C=C2/SC(=Nc3cccc(C(=O)O)c3)NC2=O)ccc1OC	-4.1	51.0*
CCCS(=O)(=O)N1CCC(Nc2cccnc2)C1 (configuration not stated)	-2.6	-1.8
COC(=O)c1cnc2nc(C)ccc2c1Nc1cc(Cl)ccc1C	0.0	65.3*
COC(=O)c1cnc2nc(C)ccc2c1Nc1cccc(Br)c1	-19.3	14.5
Cc1ccc(C)c(N2CCN(C(=O)c3ccc(-c4nccnc4N(C)C)cc3)CC2)c1	-4.1	94.2*
CCSc1nnc2c(n1)OC(c1cn[nH]c1-c1ccccc1)Nc1ccccc1-2 (configuration not stated)	-6.0	7.0
Cc1cc(C)nc(SC/C=C/CSc2nc(C)cc(C)n2)n1	-4.0	-2.0
COc1ccccc1N1CCN(C(=O)COc2ccc(Br)cc2C)CC1	-4.5	23.3
CN(C)c1cc(OC2CCN(S(=O)(=O)c3cnc[nH]3)C2)ncn1 (configuration not stated)	-0.3	2.1
Cc1ccc(C)c(Oc2cc(NC(=O)CCCn3nc(C)c([N+](=O)[O-])c3C)cc([N+](=O)[O-])c2)c1	-0.2	1.0
CC(=O)NC(N)=Nc1nc2cc([N+](=O)[O-])ccc2o1	2.8	4.0
COc1ccc(/C=C2\C=C(c3ccccc3)N(c3ccc(F)cc3)C2=O)cc1	5.4	53.0*
COc1ccc(N2C(=O)c3ccc(Oc4ccc(N)cc4)cc3C2=O)cc1OC	1.6	5.0
CCc1ccc(NC(=O)Cn2c(C)nc3c(c2=O)CCN(Cc2ccccc2)C3)cc1	-0.9	-6.5
O=C(NCc1ccc(F)cc1)C1CC(=O)N(c2ccc(Cl)cc2)C1 (configuration not stated)	-0.6	-7.2
O=S1(=O)c2c(cccc2N2CCC[C@H]2CO)O[C@@H]2CCN1C2	3.0	-6.3
Cc1[nH]c(C(=O)N2CCC(CC(=O)NCCc3c[nH]c4ccccc34)CC2)c(C)c1C	-3.0	89.8*
SMILES	Pf apPOL inh	mHTT CaM bind
CC1=NN(c2cccc(Br)c2)C(=O)/C1=C/c1ccc(N(C)C)cc1	-5.2	24.0
Nc1ccc(Nc2ccccc2)c(Cl)c1	-7.3	48.5
Cc1cc(C)cc(-n2c(C)nc3cc(C(=O)NC4CCCC4)ccc32)c1	-10.9	35.0
Cc1nc2cc(NC(=O)Cc3csc(NC(=O)c4ccc(=O)[nH]c4)n3)ccc2s1	9.1	58.6*
CCc1nc(N2CCCC2=O)sc1C(=O)N1CCN(c2cccc(C)c2C)CC1	-1.3	63.8*
Cn1cc(C(=O)NCc2ccco2)c2[nH]c(=O)n(-c3ccc(Cl)cc3)c(=O)c21	-0.6	4.0
COc1ccc(C(=O)Nc2c3c(nn2-c2cccc(C)c2)CSC3)cc1	-8.0	35.0
Cc1ccc(C(=O)N2CCC(CCNS(=O)(=O)c3ccc(Cl)cc3)CC2)cc1	-3.0	26.4
CCc1noc(-c2cccnc2N2CCCN(C(=O)Cc3cccc(F)c3)CC2)n1	3.9	-3.2
c1coc(-c2nccs2)c1	2.5	·
CCOc1cc(/C=C2/C(=O)N(c3ccc(C)c(C)c3)N=C2C)cc(I)c1O	-16.3	72.0*
COc1ccc(SC[C@H](CC(C)C)N2CCN(CCc3ccccc3)CCC2=O)cc1	-5.2	99.5*
Cn1ccnc1C(O)c1cc(C(C)(C)C)c(O)c(C(C)(C)C)c1 (configuration not stated)	-7.0	17.6
CCOc1ccc(NC(=O)N2CCc3[nH]cnc3C2c2ccccn2)cc1 (configuration not stated)	-7.4	93.5*
COc1ccc(C2/C=C\CN(C(=O)C3CCCC3)[C@@H](C)C(=O)N2Cc2ccc(F)cc2)cc1 (some centres not stated)	-1.8	42.6
Cc1oc2ccn(Cc3ccc(F)cc3)c(=O)c2c1C(=O)N1CCCCC1	0.9	59.3*
CC1=NN(c2ccccc2)C(=O)/C1=C/c1ccccc1	-4.8	17.0
COc1cccc(CC(=O)N2CCC3(CC2)NC(=O)c2ccc(Cl)cc2N3)c1	-2.6	1.4
COc1cc(O)c(C(CCN2CCOCC2)c2ccc3c(c2)OCO3)c(OC)c1 (configuration not stated)	-6.6	24.1
CCn1cc2c3c(cccc31)CN(C(=O)Nc1cccc(F)c1C)CC2	1.3	-3.2
O=C(C=Cc1ccco1)C1=C(O)c2ccccc2C1=O	26.2	13.0
CC(C)(C)c1[nH]nc2c1C(c1ccc(Cl)s1)C(C#N)=C(N)O2 (configuration not stated)	·	1.5
CC1=NOC(=O)/C1=C/c1ccc(-c2ccccc2)o1	2.6	27.0
N#C/C(=C\Nc1ccccc1F)c1nc(-c2cc3cc(Br)ccc3oc2=O)cs1	5.5	2.0
COc1cccc(CNc2ccc3c(c2)ncn3C2CCCCC2)c1OC	0.0	41.0
SMILES	Pf apPOL inh	mHTT CaM bind
CC(C)NC(=O)c1ccccc1Sc1ccccc1	-3.5	·
O=C(Nc1nc(-c2ccccc2)c(-c2ccccc2)o1)c1cccs1	1.5	62.0*
O=C(NC(Nc1ccc([N+](=O)[O-])cc1)C(Cl)(Cl)Cl)c1ccc([N+](=O)[O-])cc1 (configuration not stated)	-1.2	79.0*
Cc1cc(C2CCCN2C(=O)Nc2ccc(C)c(Cl)c2)no1 (configuration not stated)	-5.0	-9.4
CN(CC(=O)NCc1ccc(Cl)cc1)S(=O)(=O)c1ccc2[nH]c3c(c2c1)CCCC3	-2.9	58.0*
Cc1nn(C)c2c(=O)n(CC(=O)NCc3cccc(C(F)(F)F)c3)ccc12	1.1	-5.6
COc1cc(C(=O)Nc2ccc(-n3nncc3-c3ccccc3)cc2)cc(OC)c1OC	-2.7	46.0
CCCC1c2cccn2CCN1C(=O)NCCOC (configuration not stated)	-9.5	18.2
COc1ccc(OC)c(S(=O)(=O)NCCC2CCN(C(=O)c3ccc(C)cc3)CC2)c1	-6.4	63.2*
O=C(CSCc1ccc(F)cc1)N1CCC2(CC1)Nc1cc(F)ccc1-n1cccc12	-1.1	100.3*
O=[N+]([O-])c1ccc(CNC2CCCCCC2)cc1	-0.3	4.1
O=[N+]([O-])c1cc(C=Nc2cc(Cl)ccc2O)ccc1Cl	-0.6	64.0*
CN(C)c1ccc(NC(=O)C(=O)NCC2(O)CCCC2)cc1	-3.4	-8.0
COc1ccccc1NC(=O)N1CCc2[nH]cnc2C1c1ccccn1 (configuration not stated)	-3.5	36.4
CC1CCCCN1c1nc(-c2ccccc2O)nc2ccccc12 (configuration not stated)	3.2	-7.7
COc1ccc2c(c1)N1CCN(c3ccccc3OC)CC1C(C(=O)NC1CC1)C2 (configuration not stated)	-2.3	58.7*
O=C(Nc1cccc(Cl)c1)N1CCN(c2ncc(C(F)(F)F)cc2Cl)CC1	-2.8	-36.0
CC(=O)Nc1ccc(S(=O)(=O)NCCC2CCN(C(=O)c3ccccc3)CC2)cc1	-0.3	38.8
CC(=O)N1CCc2[nH]c3ccc(C(=O)N4CCN(Cc5ccc(C)cc5)CC4)cc3c2C1	-3.1	77.7*
COc1ccccc1C=CC=C1Oc2c(ccc(O)c2CN2CCN(CCO)CC2)C1=O	-9.6	49.3
N#CC1=C(N)C(C#N)(C#N)C(c2ccccc2I)C2CCCC=C12 (configuration not stated)	-3.2	11.0
